Results from PubChem BioAssay (NCATS).
A number with no mark means an inactive call. Inconclusive results are not listed. Entries that show only a call come without a potency. Calls of active or inactive are those of the source. Unless noted, calls follow the shape of the dose curve; as a rule, active = well fitted curve in either direction with a large enough effect (not every such curve was filed as active); inconclusive = small, poorly fitted or top-dose-only effect, or another doubt; inactive = flat fitted curve, though single readings scatter.

Experiments:
[1] = AP1 Signaling Pathway (AID 357); settings: ME-180 AP-1-bla reporter, EGF-induced, beta-lactamase ratio, 5 h; at 7.69 µM (top of the series) unless noted
Summary of the method: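 ME-180 cells with beta-lactamase reporter under AP-1 response element, stimulated with EC50 EGF; compounds tested in titration series, 5 h at 37 °C. CCF4 substrate added 2.5 h at room temperature; 460/530 nm emission ratio gave %activity and AC50.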

[2] = NFAT Signaling Pathway (AID 444); settings: Jurkat NFAT-bla M1, carbachol, beta-lactamase ratio, 5 h; at 7.69 µM (top of the series) unless noted;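 also: carbachol stimulus at about its EC50 of 1 µM final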
Summary of the method: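 Jurkat cells carrying an NFAT-driven β-lactamase reporter and co-transfected muscarinic M1 receptor were treated with compound plus carbachol (1 uM final, an EC50 level) for 5 h at 37 °C. CCF4 loading followed for 1 h at RT; 460/530 nm ratio gave %activity.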

[3] = Stat Signaling Pathway (AID 446); settings: ME-180 SIE beta-lactamase reporter, IL-6 stimulated, 5 h; at 7.69 µM (top of the series) unless noted;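 also: ME-180 cervical cancer cells given 40 pM IL-6 alongside compound; SIE-controlled beta-lactamase reporter measured as 460/530 nm FRET emission ratio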
Summary of the method: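 ME-180 cells carrying a SIE-driven beta-lactamase reporter are stimulated with 40 pM IL-6 for 5 h at 37C in the presence of compound. The 460/530 nm FRET substrate ratio is read after 2.5 h at RT. Data are normalised to 300 pM IL-6 and to 125 nM JAK inhibitor controls.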

[4] = molecular target: Glucocorticoid receptor (Homo sapiens) (UniProt P04150); experiment: GR-GFP Redistribution (AID 450;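 active = compounds whose dose series gives a full or clear partial fitted curve of increased nuclear translocation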; also: potency is read from the fitted curve at half-maximal effect); settings: U2OS GR-GFP nuclear translocation, laser cytometry, 2 h
[5] = molecular target: Glucocorticoid receptor (Homo sapiens) (UniProt P04150); experiment: GR-EFC Redistribution (AID 451; calls by dose curve; also: potency is read from the fitted curve at half-maximal effect); settings: CHO-K1 GR-EFC translocation, beta-gal luminescence, 2 h
Summary of the method: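 CHO-K1 cells stably expressing nuclear-localized β-gal enzyme acceptor and GR fused C-terminally to the enzyme donor fragment; ligand-driven nuclear translocation restores β-gal by complementation. Compounds titrated up to 46 uM final, 2 h at 37 °C; luminescence read.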

[6] = molecular target: Mitogen-activated protein kinase 10 (Mus musculus) (UniProt Q61831); experiment: JNK3 AlphaScreen Assay (AID 530);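 also: kinase came from lysate of stimulated human HepG2 cells; signal reports phosphorylation of biotinylated GST-cJun 1-79 at Ser73 with 10 µM ATP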
Summary of the method: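 Inhibitors reduce antibody binding to phosphorylated biotin-cJun, lowering AlphaScreen luminescence. Lysates from HepG2 cells pre-activated by IL-1beta plus TNF-alpha supplied JNK3; compounds were titrated.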

[7] = molecular target: 3',5'-cyclic-AMP phosphodiesterase 4B (Homo sapiens) (UniProt Q07343); experiment: qHTS Assay for Inhibitors of PDE-IV (AID 607; active = well fitted activation curve with a large enough effect in the main read-out, with a control signal flat, not every such curve was filed as active)
Summary of the method: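 HEK293 ACTOne cells with CNG channel (1000/well), endogenous PDE4; membrane potential dye, compounds up to 22.9 uM final. Fluorescence Ex 535/Em 590; RO 20-1724 (100 uM final) as reference.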

[8] = qHTS Assay for Identification of Small Molecule Agonists for Hypoxia Response Element Signaling Pathway (AID 914; active = well fitted activation curve with a large enough effect in the signal ratio, with a control signal flat, not every such curve was filed as active; the % refers to the signal ratio); settings: ME-180 (cervical carcinoma) HRE-bla reporter, beta-lactamase ratio, CoCl2, 17 h; activation: stronger effect = higher value
Summary of the method: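 HRE-bla ME-180 cells, overnight plating in Opti-MEM with 0.5% dialyzed FBS; cpd titration + EC50 CoCl2, 17 h, 37 degrees Celsius; CCF4 2.5 h RT; 460/530 nm ratio; AC50.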

[9] = molecular target: Muscarinic acetylcholine receptor M1 (Rattus norvegicus) (UniProt P08482); experiment: qHTS Assay for Antagonists of Acetylcholine Muscarinic M1 Receptor: Kinetic Measurement of Intracellular Calcium Response (AID 943; active = well fitted curve in the direction sought with a large enough effect; an effect the other way counts as inactive or inconclusive; also: nearly all actives have a fitted effect of over 75% in size)
Summary of the method: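 CHO cells expressing rat M1 receptor, Fluo-4 loaded, preincubated 10 min with compound, then stimulated with EC80 carbachol (100 nM final). Kinetic calcium fluorescence over 4 min; response taken as peak over basal signal.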

[10] = molecular target: Muscarinic acetylcholine receptor M1 (Rattus norvegicus) (UniProt P08482); experiment: qHTS Assay for Antagonists of Acetylcholine Muscarinic M1 Receptor: Measurement of IP-One Response (AID 944; active = well fitted curve in the direction sought with a large enough effect; an effect the other way counts as inactive or inconclusive; also: nearly all actives have a fitted effect of over 75% in size)
Summary of the method: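 CHO cells stably expressing rat M1, pretreated 10 min with compound, then stimulated 30 min with carbachol at EC80 (200 nM) in LiCl-containing buffer pH 7.4; IP1 accumulation read by HTRF competition (665/620 nm).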

[11] = molecular target: Pyruvate kinase (Leishmania mexicana) (UniProt Q27686); experiment: qHTS Validation Assay for Inhibitors of Leishmania Mexicana Pyruvate Kinase (AID 945; active = well fitted curve in the direction sought with a large enough effect; an effect the other way counts as inactive or inconclusive)
Summary of the method: (§1)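 Luminescent ATP detection (PKLight) after a 1 h room-temperature reaction of 0.2 nM LmPYK E451W mutant with 0.5 mM PEP and 0.1 mM ADP at pH 7.2. Activity is normalized to DMSO-only control wells.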

[12] = molecular target: Pyruvate kinase PKM (Homo sapiens) (UniProt P14618); experiment: qHTS Assay for Activators of Human Muscle Pyruvate Kinase (AID 954; active = well fitted curve in the direction sought with a large enough effect, not every such curve was filed as active)
Summary of the method: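 Purified human PKM2 (0.1 nM) with 0.5 mM PEP (Km) and 0.1 mM ADP in 50 mM imidazole pH 7.2, KCl, MgCl2, 1 h at room temperature; ATP formed read by coupled luciferase luminescence. Normalized to no-enzyme/110 uM thiadiazolimine inhibition; 0.3 nM enzyme column for activation.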

[13] = molecular target: Alpha-galactosidase A (Homo sapiens) (UniProt P06280); experiment: Counterscreen for Glucocerebrosidase Inhibitors: qHTS Assay for Human alpha-Galactosidase at pH 4.5 (AID 992; active = well fitted curve in the direction sought with a large enough effect; an effect the other way counts as inactive or inconclusive)
Summary of the method: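 Human enzyme (2 nM) with 80 uM 4-methylumbelliferyl alpha-D-galactopyranoside in 50 mM citric acid, 0.005% Tween-20, pH 4.5, 20 min at room temperature. Compounds 0.7 nM–77 uM; fluorescence Ex 365/Em 440 after pH 10 stop; AC50 from Hill fits.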

[14] = molecular target: alpha-glucosidase (Oryza sativa, rice) (UniProt Q653V4); experiment: Counterscreen for Glucocerebrosidase Inhibitors: qHTS Assay for Rice alpha-Glucosidase at pH 5.0 (AID 997; active = well fitted curve in the direction sought with a large enough effect; an effect the other way counts as inactive or inconclusive)
Summary of the method: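 Rice alpha-glucosidase (4 nM final) with 400 uM 4-methylumbelliferyl-alpha-D-glucopyranoside in citrate buffer pH 5.0, 20 min at room temperature, stopped at pH 10; fluorescence 365/440 nm, compounds 0.7 nM–77 uM, AC50 from Hill fits.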

[15] = molecular target: Guanine nucleotide-binding protein G(i) subunit alpha-1 (Homo sapiens) (UniProt P63096); experiment: qHTS Assay for Inhibitors of RGS12 GoLoco Motif Activity (Green Fluorophore) (AID 879; active = well fitted curve in the direction sought with a large enough effect; an effect the other way counts as inactive or inconclusive;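 also: negative values mean loss of peptide binding seen as reduced polarization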)
Summary of the method: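 Fluorescence polarization assay: 50 nM Gαi1 with 10 nM FITC-labeled RGS12 GoLoco peptide in 10 mM Tris pH 7.5, 150 mM NaCl, 0.1 mM GDP, 0.05% NP40, 10 min at room temperature with compound.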

[16] = qHTS Assay for Identification of Small Molecule Antagonists for NFkB Signaling Pathway (AID 895; active = well fitted inhibition curve with a large enough effect in the signal ratio, with a control signal flat, not every such curve was filed as active; the % refers to the signal ratio)
Summary of the method: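 NFkB-bla ME-180 cervical carcinoma cells with beta-lactamase reporter under NFkB response element; compounds added, then TNF alpha at 10 pM final (EC50), 5 h at 37 C. LiveBLAzer substrate 2 h, room temperature; emission 460/530 nm at 405 nm excitation.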

[17] = qHTS Assay for Identification of Small Molecule Agonists for Thrombopoietin (TPO) Signaling Pathway (AID 917; active = well fitted curve in the direction sought with a large enough effect; an effect the other way counts as inactive or inconclusive)
Summary of the method: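 Murine Ba/F3 cells expressing human TPO receptor and GPIIb-promoter luciferase, IL-3-starved overnight, given compound plus TPO at 26 pM (EC50). After 24 h at 37 C, 5% CO2, luminescence read.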

[18] = molecular target: Pyruvate kinase (Leishmania mexicana) (UniProt Q27686); experiment: qHTS Validation Assay for Activators of Leishmania Mexicana Pyruvate Kinase (AID 959; active = well fitted curve in the direction sought with a large enough effect; an effect the other way counts as inactive or inconclusive)
Summary of the method: as §1

Chain of 3',5'-cyclic-AMP phosphodiesterase 4B (Homo sapiens) (Q07343 whole entry, looked up): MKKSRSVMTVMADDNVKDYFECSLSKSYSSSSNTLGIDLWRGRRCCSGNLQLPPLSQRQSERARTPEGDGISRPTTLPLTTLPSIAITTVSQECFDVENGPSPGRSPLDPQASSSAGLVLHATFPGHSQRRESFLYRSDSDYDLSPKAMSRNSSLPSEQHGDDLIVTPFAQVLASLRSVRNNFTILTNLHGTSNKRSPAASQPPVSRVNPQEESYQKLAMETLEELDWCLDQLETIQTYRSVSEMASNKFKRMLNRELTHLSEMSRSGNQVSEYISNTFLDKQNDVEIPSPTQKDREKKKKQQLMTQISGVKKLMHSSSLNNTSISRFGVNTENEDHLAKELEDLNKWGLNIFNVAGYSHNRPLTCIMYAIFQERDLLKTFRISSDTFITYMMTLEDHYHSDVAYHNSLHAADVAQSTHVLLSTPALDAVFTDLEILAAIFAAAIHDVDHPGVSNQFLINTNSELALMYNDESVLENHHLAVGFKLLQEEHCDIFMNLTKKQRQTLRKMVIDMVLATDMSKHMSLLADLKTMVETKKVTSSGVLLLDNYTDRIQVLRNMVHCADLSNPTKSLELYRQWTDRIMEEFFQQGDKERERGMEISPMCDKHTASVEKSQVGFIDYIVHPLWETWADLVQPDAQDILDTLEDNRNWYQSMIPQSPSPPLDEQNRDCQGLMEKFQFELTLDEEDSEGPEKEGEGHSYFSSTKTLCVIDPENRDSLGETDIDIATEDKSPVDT
Chain of Glucocorticoid receptor (Homo sapiens) (P04150 whole entry, looked up, the tested form may be a part): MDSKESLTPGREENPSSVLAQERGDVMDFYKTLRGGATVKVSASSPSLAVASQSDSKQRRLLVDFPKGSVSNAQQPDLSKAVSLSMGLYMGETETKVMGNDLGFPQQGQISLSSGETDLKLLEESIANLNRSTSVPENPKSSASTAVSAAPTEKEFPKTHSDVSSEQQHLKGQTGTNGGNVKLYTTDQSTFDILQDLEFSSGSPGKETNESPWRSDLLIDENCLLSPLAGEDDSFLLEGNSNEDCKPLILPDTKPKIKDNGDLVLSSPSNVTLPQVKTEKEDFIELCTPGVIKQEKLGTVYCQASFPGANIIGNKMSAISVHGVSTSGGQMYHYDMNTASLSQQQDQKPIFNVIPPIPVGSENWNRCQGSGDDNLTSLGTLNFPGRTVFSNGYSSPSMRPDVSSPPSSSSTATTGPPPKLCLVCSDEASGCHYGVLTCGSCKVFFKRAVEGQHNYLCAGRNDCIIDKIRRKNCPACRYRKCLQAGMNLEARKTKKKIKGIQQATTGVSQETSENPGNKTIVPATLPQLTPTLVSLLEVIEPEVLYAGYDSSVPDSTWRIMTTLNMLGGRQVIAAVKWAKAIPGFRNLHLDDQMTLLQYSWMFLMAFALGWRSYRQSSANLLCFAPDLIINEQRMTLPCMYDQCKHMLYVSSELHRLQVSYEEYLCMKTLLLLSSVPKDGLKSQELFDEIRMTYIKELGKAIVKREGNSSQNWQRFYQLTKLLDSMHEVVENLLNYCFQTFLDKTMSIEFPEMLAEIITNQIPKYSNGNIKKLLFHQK
Chain of Muscarinic acetylcholine receptor M1 (Rattus norvegicus) (P08482 whole entry, looked up): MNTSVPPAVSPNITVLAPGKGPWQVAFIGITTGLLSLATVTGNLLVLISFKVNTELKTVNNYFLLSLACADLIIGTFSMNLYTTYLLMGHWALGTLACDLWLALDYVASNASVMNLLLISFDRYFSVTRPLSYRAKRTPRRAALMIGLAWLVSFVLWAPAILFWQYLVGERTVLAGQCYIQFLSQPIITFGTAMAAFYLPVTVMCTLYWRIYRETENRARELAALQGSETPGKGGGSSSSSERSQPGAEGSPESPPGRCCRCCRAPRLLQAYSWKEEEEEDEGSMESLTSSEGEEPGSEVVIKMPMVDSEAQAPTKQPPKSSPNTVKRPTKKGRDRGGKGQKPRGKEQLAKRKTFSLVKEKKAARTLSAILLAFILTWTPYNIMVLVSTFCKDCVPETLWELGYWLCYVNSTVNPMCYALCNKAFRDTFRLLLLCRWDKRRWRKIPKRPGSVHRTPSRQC
Chain of Pyruvate kinase (Leishmania mexicana) (Q27686 2-499 E452W): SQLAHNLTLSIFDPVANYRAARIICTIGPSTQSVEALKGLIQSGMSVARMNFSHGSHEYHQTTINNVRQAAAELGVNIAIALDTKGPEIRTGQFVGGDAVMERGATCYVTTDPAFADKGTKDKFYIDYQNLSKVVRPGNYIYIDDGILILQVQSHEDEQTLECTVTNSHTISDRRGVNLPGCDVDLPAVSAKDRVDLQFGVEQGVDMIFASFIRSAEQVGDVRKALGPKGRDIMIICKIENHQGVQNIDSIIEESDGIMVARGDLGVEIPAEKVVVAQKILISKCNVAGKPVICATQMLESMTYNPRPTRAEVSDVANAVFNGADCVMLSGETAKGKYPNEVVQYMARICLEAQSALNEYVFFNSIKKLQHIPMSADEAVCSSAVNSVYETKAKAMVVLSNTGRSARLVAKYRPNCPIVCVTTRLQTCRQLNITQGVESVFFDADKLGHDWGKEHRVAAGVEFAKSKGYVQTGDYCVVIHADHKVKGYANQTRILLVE
Chain of Alpha-galactosidase A (Homo sapiens) (P06280 whole entry, looked up): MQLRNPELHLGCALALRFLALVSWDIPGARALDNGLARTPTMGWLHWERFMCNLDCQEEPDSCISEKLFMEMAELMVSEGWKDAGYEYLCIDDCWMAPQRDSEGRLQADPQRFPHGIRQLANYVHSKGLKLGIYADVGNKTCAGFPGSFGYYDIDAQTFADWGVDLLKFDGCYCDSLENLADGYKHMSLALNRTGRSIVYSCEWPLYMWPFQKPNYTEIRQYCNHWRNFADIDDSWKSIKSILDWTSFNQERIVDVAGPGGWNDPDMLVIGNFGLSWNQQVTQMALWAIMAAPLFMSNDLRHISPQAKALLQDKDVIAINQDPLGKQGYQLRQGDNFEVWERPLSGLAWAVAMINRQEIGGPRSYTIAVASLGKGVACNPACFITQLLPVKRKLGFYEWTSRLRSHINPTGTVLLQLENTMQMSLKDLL
Chain of Pyruvate kinase PKM (Homo sapiens) (P14618 whole entry, looked up): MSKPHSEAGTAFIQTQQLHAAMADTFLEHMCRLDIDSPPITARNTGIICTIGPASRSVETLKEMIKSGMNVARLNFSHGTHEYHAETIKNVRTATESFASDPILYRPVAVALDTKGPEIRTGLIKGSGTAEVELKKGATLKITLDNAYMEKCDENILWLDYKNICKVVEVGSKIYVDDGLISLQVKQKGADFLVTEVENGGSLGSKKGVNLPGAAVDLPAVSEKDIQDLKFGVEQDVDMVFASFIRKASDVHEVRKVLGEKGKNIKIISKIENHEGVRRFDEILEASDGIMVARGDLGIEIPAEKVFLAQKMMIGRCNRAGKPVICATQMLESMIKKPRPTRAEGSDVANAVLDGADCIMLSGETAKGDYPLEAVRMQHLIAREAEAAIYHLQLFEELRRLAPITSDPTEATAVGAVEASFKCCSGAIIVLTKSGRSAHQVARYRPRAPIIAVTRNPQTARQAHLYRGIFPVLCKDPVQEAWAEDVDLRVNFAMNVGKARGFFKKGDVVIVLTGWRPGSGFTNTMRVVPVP
Chain of Guanine nucleotide-binding protein G(i) subunit alpha-1 (Homo sapiens) (P63096 whole entry, looked up): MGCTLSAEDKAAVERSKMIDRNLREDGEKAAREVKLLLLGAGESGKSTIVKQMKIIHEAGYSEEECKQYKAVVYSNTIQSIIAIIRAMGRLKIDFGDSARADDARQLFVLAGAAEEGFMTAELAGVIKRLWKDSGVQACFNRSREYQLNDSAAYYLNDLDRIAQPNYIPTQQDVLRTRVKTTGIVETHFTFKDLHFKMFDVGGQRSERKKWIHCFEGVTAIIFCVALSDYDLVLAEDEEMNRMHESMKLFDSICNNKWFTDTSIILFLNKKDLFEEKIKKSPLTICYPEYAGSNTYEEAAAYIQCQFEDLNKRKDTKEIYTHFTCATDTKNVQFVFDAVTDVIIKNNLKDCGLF

## NC(=O)CS(=O)C[C@H](N)C(=O)O (stereo partly specified)
[1]
  activity change, negative = inhibition: 23.6%
[2]
  activity change, negative = inhibition: 11%
[3]
  activity, negative = inhibition: 5.38%
[4]
  Potency: > 46 µM
[5]
  Potency: > 9.22 µM
[6]
  Potency: inactive
[7]
  Potency: inactive
[8]
  activation: 18.8%

## COc1cc2c(cc1O)CC[C@@H]1[C@@H]2CC[C@@]2(C)[C@H](O)CC[C@H]12
[1]
  activity change, negative = inhibition: -4.01% [at 38 µM]
[2]
  activity change, negative = inhibition: -2.76% [at 38 µM]
[3]
  activity, negative = inhibition: -17.5% [at 38 µM]
[4]
  Potency: > 46 µM
[5]
  Potency: > 46 µM
[6]
  Potency: inactive
[7]
  Potency: inactive
[9]
  Potency: inactive
[10]
  Potency: inactive
[11]
  outcome: inactive
[12]
  outcome: inactive
[13]
  outcome: inactive
[14]
  Potency: inactive

## C=C(CC(=O)O)C(=O)O (tested in a mixture with another compound)
[1]
  activity change, negative = inhibition: 6.49%
[3]
  activity, negative = inhibition: -4.69%
[4]
  Potency: > 46 µM
[5]
  Potency: > 9.22 µM
[6]
  Potency: inactive
[7]
  Potency: inactive

## CO/N=C(\C(=O)N[C@@H]1C(=O)N2C(C(=O)O)=C(CSc3nc(=O)c(O)nn3C)CS[C@@H]12)c1csc(N)n1
[1]
  activity change, negative = inhibition: -11.1% [at 38 µM]
[2]
  activity change, negative = inhibition: 4.37% [at 38 µM]
[4]
  Potency: > 46 µM
[5]
  Potency: > 46 µM
[7]
  Potency: inactive
[15]
  outcome: inactive
[16]
  Potency: inactive
[17]
  outcome: inactive
[10]
  Potency: inactive
[11]
  outcome: inactive
[12]
  outcome: inactive
[18]
  Potency: 25.1 µM (active)
[13]
  outcome: inactive
[14]
  Potency: inactive
